PubChem BioAssay (NCI)
“And” between values parts separate entries of the source, which are not always exact repeats. Equal entries are not always repeated. About 83,000 compounds went through this panel and 20% of them were active in at least one assay; those are over-represented in the sample as a whole.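 Assay: single dose, 48 h. Readout: percent growth (0 = no net growth; negative = cell death). Active: <10.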 The source made the active and inactive calls.

Tests used:
Test in all cases: NCI-60 one-dose screen, 48 h (100 = growth as untreated, 0 = no growth, -100 = all killed)
SK-MEL-2 melanoma = test system: SK-MEL-2 melanoma
EKVX NSCLC = test system: EKVX NSCLC
SN12C renal = test system: SN12C renal
UO-31 renal = test system: UO-31 renal
TK-10 renal = test system: TK-10 renal
ACHN renal = test system: ACHN renal
CAKI-1 renal = test system: CAKI-1 renal
A498 renal = test system: A498 renal
CCRF-CEM leukemia = test system: CCRF-CEM leukemia
MOLT-4 leukemia = test system: MOLT-4 leukemia

Measured: growth

CN(Cc1cnc2nc(N)nc(N)c2n1)c1ccc(C(=O)N[C@@H](CCC(=O)O)C(=O)O)cc1
active: A498 renal; 2.5 µM -11.8%
inactive: SK-MEL-2 melanoma; 2.5 µM 93.1% | SK-MEL-2 melanoma; 10 µM 83.2% | EKVX NSCLC; 2.5 µM 41.5% | EKVX NSCLC; 10 µM 47% | SN12C renal; 2.5 µM 33.3% | SN12C renal; 10 µM 26.9% | UO-31 renal; 2.5 µM 37.8% | UO-31 renal; 10 µM 32.3% | TK-10 renal; 2.5 µM 66.9% | TK-10 renal; 10 µM 67.7% | ACHN renal; 2.5 µM 24.9% | ACHN renal; 10 µM 29.4% | CAKI-1 renal; 2.5 µM 19.2% | CAKI-1 renal; 10 µM 15.5% | CCRF-CEM leukemia; 2.5 µM 12.9% | CCRF-CEM leukemia; 10 µM 18.8% | MOLT-4 leukemia; 2.5 µM 14.7% | MOLT-4 leukemia; 10 µM 10.9%

CC/C(=C(\c1ccccc1)c1ccc(OCCN(C)C)cc1)c1ccccc1
inactive: SK-MEL-2 melanoma; 10 µM 68.5% | EKVX NSCLC; 10 µM 60% | EKVX NSCLC; 12.5 µM 36.5% | SN12C renal; 10 µM 47.7% | SN12C renal; 12.5 µM 37.1% | UO-31 renal; 10 µM 40.3% | TK-10 renal; 10 µM 51.9% | TK-10 renal; 12.5 µM 56.2% | ACHN renal; 10 µM 60.6% | ACHN renal; 12.5 µM 25.9% | CAKI-1 renal; 10 µM 29.1% | A498 renal; 10 µM 64.1% | CCRF-CEM leukemia; 10 µM 34.6% | MOLT-4 leukemia; 10 µM 33.3%
active: SK-MEL-2 melanoma; 12.5 µM -50% | UO-31 renal; 12.5 µM -62.4% | CAKI-1 renal; 12.5 µM 9.74% | A498 renal; 12.5 µM -6.6% | CCRF-CEM leukemia; 12.5 µM -14.1% | MOLT-4 leukemia; 12.5 µM -10.8%

CC[C@@]1(O)C(=O)OCc2c1cc1n(c2=O)Cc2cc3c(CN(C)C)c(O)ccc3nc2-1
9.24% (active) and 18.9% (inactive): EKVX NSCLC; 10 µM
inactive: SN12C renal; 10 µM 13.6% and 14.3%
active: SK-MEL-2 melanoma; 10 µM -36.9% and -18.1% | UO-31 renal; 10 µM -45.7% and -74.6% | TK-10 renal; 10 µM 2.54% and -4.42% | ACHN renal; 10 µM -40% and -40.5% | CAKI-1 renal; 10 µM -35% and -16.2% | A498 renal; 10 µM -50.8% and -69.4% | CCRF-CEM leukemia; 10 µM -28.7% | MOLT-4 leukemia; 10 µM -3.69% and -19.2%

COc1ccc2sc3cccc(NCCN(C)C)c3c(=O)c2c1
77.8% (inactive) and 5.39% (active): A498 renal; 10 µM
inactive: SK-MEL-2 melanoma; 10 µM 77.3% and 70.7% | EKVX NSCLC; 10 µM 26.2% | TK-10 renal; 10 µM 36.1% and 32.2% | CCRF-CEM leukemia; 10 µM 21.3%
active: MOLT-4 leukemia; 10 µM 8.84% and -15.2%
23.8% (inactive) and -29.8% (active): CAKI-1 renal; 10 µM
21.3% (inactive) and -28.3% (active): ACHN renal; 10 µM
45.1% (inactive) and 9.54% (active): SN12C renal; 10 µM
17.4% (inactive) and -2.55% (active): UO-31 renal; 10 µM
